Assay results: PubChem BioAssay AID1347051 (National Center for Advancing Translational Sciences (NCATS), 2019)
The whole screen tested about 1,400 compounds, of which about 980 (70%) were called active. Not shown: some 16% with an inconclusive outcome. So high a share suggests a set chosen from earlier hits. The list is a sample of the results. Unmarked numbers belong to inactive results. The call rests on the fitted dose curve.

test: Natriuretic polypeptide receptor (hNpr1) antagonism - Counterscreen GloSensor control cell line; details: HEK293 GloSensor cGMP, SNP-stimulated, luminescence; series mostly up to 57.6 µM; activity change, negative = inhibition: at the top concentration; further: nearly all actives have a fitted effect of over 70% in size
Method: cGMP production was measured using a circular permutated firefly luciferase (FLuc) enzyme functionally linked to the cGMP binding domain of human phosphodiesterase 5 (GloSensor technology pGS-40F, (Fan, F. et al. 2008). The cGMP-sensor was expressed in human embryonic kidney 293 (HEK-293) cells and FLuc activity was measured after stimulation with the NO-donor sodium nitroprusside (SNP). SNP activates the endogenously expressed soluble guanylyl cyclase (GC) producing cGMP which then binds to the GloSensor resulting in FLuc activation, the enzymatic activity of which can be measured as bioluminescence with addition of luciferin substrate. F. Fan, B. F. Binkowski, B. L. Butler, P. F. Stecha, M. K. Lewis, K. V. Wood, Novel genetically encoded biosensors using firefly luciferase. ACS Chem Biol 3, 346-351 (2008).
PROTOCOL TABLE (as described by Inglese J, Shamu CE and Guy RK. 2007) SEQUENCE No. (e.g., 1, 2, 3, etc.); PARAMETER (e.g., Cells, Incubation, Reagent, etc.); VALUE and DESCRIPTION. 1. Cells. Seed 1500 HEK293 cGMP-sensor cells per well in 4uL into Greiner 1536-well white/solid bottom high base, TC plates. 2. Incubation. Incubate plated cells at 37C in 5% CO2, 95% RH overnight. 3. Reagent. Add 1uL per well GloSensor reagent from Promega (2% final concentration) or CO2 independent media vehicle control to respective columns of Greiner 1536-well plates. 4. Incubation. Incubate plated cells at room temperature for 2 h, protect from light. 5. Compounds. Library compounds and DMSO vehicle control added at 23nL per well, transferred by Pin Tool. 6. Incubation. Incubate plated cells for 30 min. at room temperature, protect from light. 7. Detector. GloSensor baseline pre-read luminescence measured using CCD-based camera (Viewlux). 8. Compound. Add 1uL of sodium nitroprusside (SNP) to 50 uM final concentration to stimulate soluble guanylyl cyclase (GC) or CO2 independent media as vehicle control. 9. Incubation. Incubate treated cells at room temperature for 20 min., protect from light. 10. Detector. GloSensor post-SNP luminescence measured using CCD-based camera (Viewlux). NOTES (numbers refer to Sequence numbers above; values are from representative experiments) 1. HEK293 cells expressing GIP/pGS-40F were grown to 85-95% confluence (48-72 h) in T175 culture flasks (CO2 independent media supplemented with 10% FBS, 1% Pen/Strep antibiotics, and 1 ug/mL puromycin). Trypsinize and harvest cells from T175 culture flasks and filter through 40 um cell strainer. Cells counted with Invitrogen Countess (30,000,000 - 50,000,000 cells/flask). Cells diluted to a final concentration of 375 cells/uL in CO2 independent media and a Millipore multidrop used to dispense 1500 cells per well (4uL/well) into 13 1536-well Greiner White/Solid bottom, high base tissue-culture treated (TC) plates and one Aurora 1536-well Black/Clear bottom, low base, TC plate (for visual inspection of cell health throughout the duration of the assay). 2. Cells incubated for 24 h. at 37C in 95% RH incubator with metal lid having gas-exchange holes. 3. Prepare GloSensor Reagent (Promega): Reconstitute GloSensor luciferase substrate by adding 8.2mL Hepes buffer to 250mg substrate, mix well, protect from light and stored at -80C. Prepare a fresh 12% GloSensor solution in CO2 independent supplemented plating media (see above). Mix well and store at ambient temperature, protected from light. 1uL 12% GloSensor Luciferase Reagent added (2% final concentration) to respective columns of 13 x 1536-well Greiner plate with BioRaptr, 1uL CO2 independent plating media added to respective columns as vehicle control with BioRaptr. 4. Cells incubated for 2 h. at ambient temperature, protected from light with metal lid having gas-exchange holes. 5. 23nL of library compounds or DMSO vehicle control transferred to 13 Greiner white/solid bottom high base, TC plates in 11 interplate 1:3 titrations (see Yasgar, A. et al. 2008) with Pintool. 6. […]
On the % scale 0 is the no-effect control and ±100 the full control effect; potency means the concentration at half of the fitted maximal effect.

Q: Which Potency does the source give for `O=C(c1ccc(F)cc1Cl)N1CCC(n2cc(-c3nc(-c4ccccc4)no3)nn2)C1` (stereo unspecified) here?
A: 4.32 µM (active)

Q: Which Potency does the source give for `O=C(NCC1CC1)c1nc2c(o1)CCN(Cc1cccc(F)c1F)CC2` here?
A: 22.2 µM (active)

Q: Which Potency does the source give for `COc1ccc(C2Cn3nnc(C(=O)N4CCN(C(=O)c5ccc(C)cc5C)CC4)c3CO2)cc1` (stereo unspecified) here?
A: 21.7 µM (active)

Q: Which Potency does the source give for `Cc1noc(C)c1-c1cnc2[nH]cc(CC(=O)N3CCOCC3)c2c1` here?
A: 22.2 µM (active)

Q: With `Cc1c[nH]c(CN2CCCC(CCc3ccc(F)cc3F)C2)c(C)c1=O` (stereo unspecified) as the compound, how does the Potency read?
A: 2.43 µM (active)

Q: Which Potency does the source give for `COc1cccc(CNC(=O)Cn2c(N(C)Cc3ccccc3)nc(C)cc2=O)c1OC` here?
A: 24.3 µM (active)

Q: For `Cc1nn2c(c1-c1ccccc1-c1ccccc1)N(CC1CC1)CCC2`, which Potency is on record?
A: 2.8 µM (active)

Q: Which Potency does the source give for `COc1ccc(-c2noc(CC3CCN(C(=O)Cc4ccccc4)CC3)n2)cc1` here?
A: 27.3 µM (active)

Q: Which “activity change, negative = inhibition” value does the source give for `Fc1ccc(CNC[C@H]2Cn3c(-c4ccc5c(c4)OCCO5)cnc3CO2)cc1` here?
A: -28.3% [at 86.2 µM]

Q: For `COc1ccc(C2Cn3nnc(C(=O)N4CCN(C(=O)c5cccc(Cl)c5)CC4)c3CO2)cc1` (stereo unspecified), which Potency is on record?
A: 12.2 µM (active)

Q: With `Cc1ccc(C(=O)N2CCN(c3cc(-c4ccc(Cl)cc4)[nH]n3)CC2)c(C)c1` as the compound, how does the Potency read?
A: 6.11 µM (active)

Q: For `CN(C)CCNC(=O)C(C)(C)Oc1nn(Cc2cccc(Cl)c2)c2ccccc12`, which “activity change, negative = inhibition” value is on record?
A: -2.48% [at 86.2 µM]

Q: Which Potency does the source give for `O=C(c1ccccc1)N1CCNc2cnc(Nc3cccc(C(F)(F)F)c3)nc2C1` here?
A: 22.2 µM (active)

Q: With `COc1ccc(C(CC(=O)N(C)Cc2cc(C3CC3)n[nH]2)c2ccccc2)cc1` (stereo unspecified) as the compound, how does the “activity change, negative = inhibition” value read?
A: 4.58%

Q: For `COc1ccc(CN2C(=O)CO[C@H]3CN(Cc4ccc5c(c4)OCO5)C[C@H]32)cc1`, which Potency is on record?
A: 28 µM (active)

Q: With `Cc1ccc(OCc2nc(C3CCN(C(=O)CCc4nc5ccc(Cl)cc5[nH]4)CC3)no2)cc1` as the compound, how does the Potency read?
A: 24.3 µM (active)

Q: With `COc1ccc(C(=O)N2CCC(n3cc(-c4nc(C(C)C)no4)nn3)CC2)cc1F` as the compound, how does the “activity change, negative = inhibition” value read?
A: 5.01%

Q: With `CC1(CCCCc2ccccc2)COc2ccc(C(=O)N3CC[S+](=O)([O-])CC3)cc2N1` (stereo unspecified) as the compound, how does the “activity change, negative = inhibition” value read?
A: -28.2%

Q: Which Potency does the source give for `O=C(c1ccc(F)cc1F)N1CCN(c2cc(-c3ccc(Cl)cc3)[nH]n2)CC1` here?
A: 17.2 µM (active)

Q: Which Potency does the source give for `COc1ccc(OCC2(C)COc3ccc(C(=O)Nc4cccnc4)cc3N2)cc1` (stereo unspecified) here?
A: 49.8 µM (active)

Q: For `Cc1noc(C)c1-c1cc(-c2ccccc2Oc2ccccc2)cn2cncc12`, which “activity change, negative = inhibition” value is on record?
A: -24.7% [at 86.2 µM]

Q: For `Cc1nn2c(c1-c1ccnn1C(C)C)N(CC1CCOCC1)CCC2`, which “activity change, negative = inhibition” value is on record?
A: -21.4% [at 86.2 µM]

Q: For `CCc1ccc(C(=O)N2CCN(c3cc(-c4ccc(F)cc4)[nH]n3)CC2)cc1`, which Potency is on record?
A: 21.7 µM (active)

Q: For `COc1ccc(-c2noc(CC3CCN(C(=O)CC4CCCCC4)CC3)n2)cc1`, which Potency is on record?
A: 8.62 µM (active)

Q: With `CN(Cc1csc(-c2ccccc2)n1)c1cc(C2CC(O)C2)nc(N)n1` (stereo unspecified) as the compound, how does the Potency read?
A: 1.93 µM (active)

Q: For `O=C(c1ccccc1)N1CCC(C(=O)N2CCC(Cc3nc(-c4ccc(F)cc4)no3)CC2)CC1`, which Potency is on record?
A: 13.7 µM (active)

Q: Which “activity change, negative = inhibition” value does the source give for `COc1cccc(C2Cn3nnc(-c4nc(-c5ccccc5)no4)c3CO2)c1` (stereo unspecified) here?
A: -12.6%

Q: Which Potency does the source give for `O=[S+]1([O-])NCC2(CCCN(Cc3ccc(C(F)(F)F)cc3)C2)Oc2ncccc21` (stereo unspecified) here?
A: 15.3 µM (active)

Q: With `COc1cccc(C2C(C(=O)Nc3ccccc3)=C(C)N=C3SC=C(CC(=O)NCC(C)C)N32)c1` (stereo unspecified) as the compound, how does the “activity change, negative = inhibition” value read?
A: -23.8%

Q: For `Cc1cccc(CN2CCc3nc(C(=O)Nc4ccc(Cl)cc4)oc3CC2)c1`, which Potency is on record?
A: 8.86 µM (active)

Q: For `COc1ccc(-c2noc(CC3CCN(C(=O)Cc4ccc(C)cc4)CC3)n2)cc1`, which Potency is on record?
A: 30.6 µM (active)

Q: Which Potency does the source give for `N#Cc1cccc(CN2CCC(C3=NC(O)c4cc(F)ccc4N3)CC2)c1` (stereo unspecified) here?
A: 19.3 µM (active)

Q: For `C1CCC(COCCc2noc(C3CNC3)n2)C1`, which Potency is on record?
A: 21.7 µM (active)

Q: For `O=C(NCc1nnc2cc(-c3nc(C4CC4)no3)ccn12)c1ccc(F)cc1Cl`, which Potency is on record?
A: 12.2 µM (active)

Q: With `CC(C)(C)c1csc(NC(=O)c2ccc3c(c2)OCCN(C2CCC2)C3)n1` as the compound, how does the Potency read?
A: 25 µM (active)

Q: With `COc1cccc(-c2noc(CC3CCN(C(=O)c4ccc(F)cc4)CC3)n2)c1` as the compound, how does the Potency read?
A: 4.85 µM (active)

Q: For `CC1=NS(=O)(=O)N(C)C=C1C(=O)OCc1nc(-c2ccc(C)cc2)no1`, which Potency is on record?
A: 8.62 µM (active)

Q: For `O=C1c2cnc(-c3ccc(Cl)cc3)nc2OCCN1Cc1ccccc1`, which Potency is on record?
A: 35.3 µM (active)

Q: With `CCN(CCCNC(=O)c1nnn2cc(-c3ccccc3)[nH]c(=O)c12)c1ccccc1` as the compound, how does the “activity change, negative = inhibition” value read?
A: -5.02%

Q: Which Potency does the source give for `COc1ccc(CC(=O)N2CCC(Cc3nc(-c4ccccc4)no3)CC2)cc1OC` here?
A: 13.7 µM (active)

Q: With `Cc1nc(-c2ccncc2)ncc1C(C)Nc1ncnc(C)c1C` (stereo unspecified) as the compound, how does the Potency read?
A: 19.3 µM (active)

Q: For `Cc1ccc2c(c1)nc1n2[C@@H](CNS(=O)(=O)c2ccccc2)COC1`, which Potency is on record?
A: 35.3 µM (active)

Q: With `O=c1[nH]c(C2CCCN(Cc3ccccn3)C2)nn1-c1ccc(Cl)cc1` (stereo unspecified) as the compound, how does the Potency read?
A: 9.68 µM (active)

Q: With `O=C(c1cc(F)ccc1Cl)N1CCN(c2cc(-c3ccc(F)cc3)[nH]n2)CC1` as the compound, how does the Potency read?
A: 24.3 µM (active)

Q: With `O=C1NCN(Cc2ccc(Cl)cc2)C12CCN(Cc1ccccc1)CC2` as the compound, how does the Potency read?
A: 13.7 µM (active)

Q: With `O=C1Nc2ccccc2CN(Cc2ccccc2)C12CCNCC2` as the compound, how does the “activity change, negative = inhibition” value read?
A: -14.8%

Q: With `O=C(Cc1c[nH]c2ncc(-c3ccccc3F)cc12)N1CCOCC1` as the compound, how does the Potency read?
A: 28 µM (active)

Q: For `O=C(c1ccc2cc[nH]c2c1)N1CCC2(CC1)N=C(c1ccc(Cl)cc1)NO2`, which Potency is on record?
A: 15.3 µM (active)

Q: Which Potency does the source give for `OC1(Cc2cc(-c3ccccc3)no2)CCN(c2ncncn2)CC1` here?
A: 6.85 µM (active)

Q: With `O=C(c1ccc(Cl)cc1)N1CCCC(n2cc(-c3nc(-c4ccccc4)no3)nn2)C1` (stereo unspecified) as the compound, how does the Potency read?
A: 13.7 µM (active)

Q: Which Potency does the source give for `CC(C)c1cc(C(=O)N2CCC(n3cc(-c4ccccn4)nn3)CC2)n(C)n1` here?
A: 15.3 µM (active)

Q: Which “activity change, negative = inhibition” value does the source give for `Cc1cccc(C(=O)N2CCC3(CC2)CC(N(Cc2ccc(F)cc2)C2CC2)CCO3)c1` (stereo unspecified) here?
A: -29.5%

Q: For `COc1ccccc1Nc1cnc2ccc(N(C)Cc3cccnc3)nn12`, which Potency is on record?
A: 35.3 µM (active)

Q: For `COc1ccc(-c2noc(CC3CCN(C(=O)Cc4ccc(OC)c(OC)c4)CC3)n2)cc1`, which Potency is on record?
A: 3.85 µM (active)

Q: For `CC1(C(=O)NCc2ccc3c(c2)OCO3)CCc2cnc(NCc3ccccc3)nc21` (stereo unspecified), which Potency is on record?
A: 44.4 µM (active)

Q: For `COc1ccc(CCNC(=O)c2noc(-c3ccc(C)cc3)n2)cc1OC`, which Potency is on record?
A: 21.7 µM (active)

Q: With `CC(C)c1nncn1C1CCN(S(=O)(=O)c2cccc(Br)c2)CC1` as the compound, how does the Potency read?
A: 24.3 µM (active)

Q: Which “activity change, negative = inhibition” value does the source give for `CN1CCN(C(=O)C(C)(C)Oc2nn(Cc3cccc(Cl)c3)c3ccccc23)CC1` here?
A: 1.63% [at 86.2 µM]

Q: For `O=C(c1ccccn1)N1CC(Oc2ccc(-c3noc(C4CC4)n3)cc2)C1`, which Potency is on record?
A: 13.7 µM (active)

Q: For `COc1cccc(NC(=O)Cn2c(N(C)Cc3ccccc3)nc(C)cc2=O)c1`, which Potency is on record?
A: 10.9 µM (active)

Q: With `Cc1cc(N2CCCC(Cn3cc(Cc4ccccc4)nn3)C2)nc(N)n1` (stereo unspecified) as the compound, how does the Potency read?
A: 4.85 µM (active)
